# Source: PubChem
# The list is not random: actives were taken first. Their share in the collection is about 5.3%.
# PfM18AAP inh: PfM18AAP inhibitors, malaria aminopeptidase, primary screen, biochemical, QFRET, recombinant enzyme; H-Glu-NHMec fluorogenic cleavage; 290,000 tested, 1.2% active; inhibition, % at 7.35 µM; M18 aspartyl aminopeptidase (Plasmodium falciparum 3D7);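 active means inhibition above the campaign mean inhibition over all tested compounds plus 3 SD, cut at about 28% in these data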;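 further: 0% = plate median of test compound wells and 100% = 2 mM ZnCl2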
# HIF act: HIF pathway transcriptional activators, primary screen, cell-based, U2OS HRE-luciferase, luminescence. U2OS HRE-luciferase reporter; normalized: DMSO 0%, desferrioxamine 100%. 300,000 tested, 0.32% active. activation, % at 7.5 µM (by protocol);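 active means mean activation of at least 10% of the iron chelator positive control signal, with at least half of replicates also reaching 10%; inconclusive means mean and replicate majority disagree about reaching 10%; inactive means mean and most replicates under 10%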
# ALR H2O2 inh: inhibitors of human ALR sulfhydryl oxidase, primary screen, biochemical, H2O2 detection, HRP-luminol luminescence, single point; FAD-linked sulfhydryl oxidase ALR (Homo sapiens), P55789; purified ALR, DTT oxidation; inhibition, % (concentration not given with the values); 290,000 tested, 3.8% active;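 active means mean replicate inhibition above about 79%, with every replicate also reaching it, limit read from the data; inconclusive means only one of the two criteria met; inactive means mean below limit and not every replicate reaching it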
# Target sequence (P55789 whole entry, looked up): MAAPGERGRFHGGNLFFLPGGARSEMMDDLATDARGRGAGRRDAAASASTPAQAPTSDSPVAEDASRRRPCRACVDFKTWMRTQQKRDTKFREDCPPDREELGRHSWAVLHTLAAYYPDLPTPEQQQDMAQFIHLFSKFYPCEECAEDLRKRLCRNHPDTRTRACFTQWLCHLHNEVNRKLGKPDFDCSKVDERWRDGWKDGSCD
# SUMO Mot1 rescue: yeast Mot1-301 growth rescue at high temperature, primary screen, SUMOylation pathway inhibitor project, S. cerevisiae, ATP luminescence, 38.5C; S. cerevisiae Mot1-301 growth rescue; percent above DMSO median, 100 means doubled; growth rescue, % at 18.8 µM; 320,000 tested, 1% active; AID 2716, 2010;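 active means every valid replicate shows activation above 250% relative to neutral control wells; inactive means the rest, any valid replicate at or below 250%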;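 further: OY570 slx delta 5 strain wells were the positive control but not used for scaling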
# * hit, by the source's call; i = inactive; ? = inconclusive; · = not tested or not shown.
SMILES,PfM18AAP inh,HIF act,ALR H2O2 inh,SUMO Mot1 rescue
CCCCNC(=O)CC1N=C2c3ccccc3N=C(SCC(=O)Nc3cccc(OC)c3)N2C1=O (configuration not stated),-9,0,84*,-21
COC(=O)c1cc(-c2cccc(OC)c2)n[nH]1,2,1,8,5
O=C(CC(SCCO)c1ccc(F)cc1)c1ccco1 (configuration not stated),17,1,89*,·
Cc1c(Cl)sn(-c2ccc(Cl)cc2)c1=O,58*,·,·,·
CC(=O)NC12CC3CC(C1)CC(C(=O)Nc1nc4ccc(F)cc4s1)(C3)C2,21,1,86*,-2
O=C(CSc1ccncc1)Nc1ccc(S(=O)(=O)Nc2nccs2)cc1,3,0,99*,20
Nc1cc(=O)[nH]c(SCC(=O)Nc2ccc(Br)cc2)n1,3,0,98*,22
CCN1CCN(C(=O)c2ccccc2Nc2ccc(SC(F)F)cc2)CC1,1,0,90*,2
O=C(CCN1C(=O)/C(=C/c2ccc(F)cc2)SC1=S)NCCc1cnc[nH]1,12,·,98*,-4
O=C(O)CNC(=O)/C=C/c1ccc(Cl)cc1Cl,10,1,-7,13
Cc1[nH]c2ccccc2c1-c1csc(NC(=O)CSCCO)n1,4,-4,99*,·
COc1cc(C)c(C(=O)Oc2cc(C)c(C(=O)O)c(O)c2C)c(OC)c1C,4,1,89*,-9
Cc1ccc(-c2nc(CS(=O)(=O)CC(=O)NCCN3CCCC3)c(C)o2)cc1,-4,0,-2,234
COc1ccc(NC2CCCN(C(=O)CCC(=O)c3ccc(F)cc3)C2)cc1 (configuration not stated),10,1,99*,2
Cc1cc(C)nc(SCC(=O)N/N=C/c2cccs2)n1,0,0,-3,4
Oc1c(Br)cc(/C=N/n2c(-c3ccccc3)n[nH]c2=S)c(Br)c1O,33*,0,·,176
O=C(CCc1ccccc1)N1CCCC(Nc2ccc(F)cc2)C1 (configuration not stated),2,0,98*,-2
COc1ccc(CNC(=O)C2CCN(C(=O)Cc3ccccc3)CC2)cc1,-4,0,·,-2
O=C(NNc1c2ccccc2nc2ccccc12)c1ccccc1Cl,11,3,-6,6
O=C(O)c1c2c(nc3ccccc13)CCCCC2,-2,0,-2,-10
O=C(CNc1ccccc1)N/N=C/c1c[nH]c2ccccc12,1,0,89*,-3
Cc1cccc(NS(=O)(=O)c2ccc(C3CCCCC3)cc2)c1,3,1,50,792*
COc1ccc(S(=O)(=O)N2CCN(Cc3ccc4c(c3)OCO4)CC2)cc1F,-5,0,·,39
NC(=O)c1sc2nc(-c3ccccc3)c3c(c2c1N)CCCC3,17,2,9,13
COC(=O)c1cc(NS(=O)(=O)c2ccc(NC(C)=O)cc2)cc(C(=O)OC)c1,2,0,·,-22
SMILES,PfM18AAP inh,HIF act,ALR H2O2 inh,SUMO Mot1 rescue
CC(=O)Nc1ccc(OCC(O)CN2CCN(c3cc(Cl)ccc3C)CC2)cc1 (configuration not stated),-4,0,-3,-10
CC(C)CCOC(=O)/C(=C/c1ccco1)NC(=O)/C=C/c1ccccc1,2,0,90*,60
COc1cc(C(=O)ON=C2C(C)=CC(=O)C=C2C)cc(OC)c1OC,9,-1,99*,-13
C1CN(CC23CC4CC(CC(C4)C2)C3)CCO1,2,0,-4,344*
CCOC(=O)C1CCN(C2=NC(=O)/C(=C/c3ccc(O)cc3)S2)CC1,15,-1,98*,13
COc1cc(C(=O)OCC(=O)Nc2nnc(-c3ccccc3)o2)cc(OC)c1OC,·,0,·,152
COC(=O)C(NNc1ccccc1C)(NC(=O)c1ccc(F)cc1)C(F)(F)F (configuration not stated),-4,0,98*,-2
COc1ccc(/C=C/C(=O)c2ccc(C(=O)/C=C/c3ccc(OC)c(OC)c3)cc2)cc1OC,3,3,·,·
CC1CN(c2ccc(NS(=O)(=O)c3ccccc3)cc2C(=O)O)CC(C)O1 (configuration not stated),-5,1,17,11
Cc1ccc(-n2c(=S)[nH]c3[nH]ncc3c2=O)cc1,21,0,-4,14
CN(CC(=O)Nc1ccccc1Br)C(=O)C(Cc1ccccc1)NC(=O)c1ccccc1 (configuration not stated),-7,0,-3,-5
CCc1ccc(NC(=O)CSc2ccc(-c3ccccn3)nn2)cc1,11,13*,-7,-16
COc1ccc(Nc2ccccc2NC(=O)c2ccccc2Br)cc1,16,0,82*,4
COc1ccc(OC)c(S(=O)(=O)N2CCC(C(=O)NC3CC3)CC2)c1,5,-26,58,-11
Cc1ccc(N2CCN(S(=O)(=O)c3ccc4c(c3)n(C)c(=O)c(=O)n4C)CC2C)cc1 (configuration not stated),1,0,-6,36
c1csc(CSc2nc3ccccc3s2)c1,0,2,94*,48
CCOC(=O)C1CCCN(C2=NC(=O)/C(=C/c3ccc(N(C)C)cc3)S2)C1 (configuration not stated),-2,0,100*,-2
CC(=O)Nc1ccc(NC(=O)C(C)OC(=O)CSCc2cccc(Cl)c2)cc1 (configuration not stated),·,-1,?,-3
COc1ccc(/C=N/Nc2nc(C)cc(=O)[nH]2)cc1OC,-8,-1,25,-18
Cc1nn(Cc2ccc(Cl)cc2)c(C)c1NC(=O)CSc1nc2c(c(C(F)(F)F)n1)CCc1ccccc1-2,8,0,98*,10
CN1C(=O)/C(=C/c2ccc(OCc3ccc(C(=O)O)cc3)c(Cl)c2)NC1=S,-2,0,39,26
Cc1cccc(Nc2nc(N)c([N+](=O)[O-])c(N3CCOCC3)n2)c1,0,0,48,9
CCCNC(=O)CS(=O)Cc1nc(-c2ccc(OC)cc2)oc1C (configuration not stated),-4,0,99*,20
CCC1=NN(C(=O)COc2ccccc2)C(O)(c2ccc(Br)cc2)C1 (configuration not stated),26,0,·,6
O=S(=O)(Nc1ccc2c(c1)nc1n2CCN(Cc2ccccc2)C1)c1ccc(Cl)cc1,-9,0,-3,11
SMILES,PfM18AAP inh,HIF act,ALR H2O2 inh,SUMO Mot1 rescue
Cc1onc(-c2ccccc2)c1C(=O)OCC(=O)N1CCN(c2ccccc2)CC1,·,0,12,0
O=C(O)CSCC(=O)Nc1ccc(C2CCCCC2)cc1,4,-4,98*,-25
Cc1ccc(Nc2c(-c3cccnc3)nc3ccc(Br)cn23)cc1,-12,-1,1,·
CCC1C(=O)N=C(SCC(=O)Nc2ccc(Br)cn2)NC1=O (configuration not stated),13,0,99*,16
CC(=O)Nc1ccc(NS(=O)(=O)c2cc(-c3n[nH]c(=O)c4ccccc34)ccc2C)cc1,5,0,·,-15
Cc1cc(N2C(=O)C(O)=C(C(=O)c3ccc(C)o3)C2c2ccc([N+](=O)[O-])cc2)no1 (configuration not stated),10,0,97*,1
